This note sets out measurements from PubChem BioAssay (NCATS).

Structures are written as SMILES. Records with an inconclusive call do not appear. Where a call stands in place of a potency, no number is given. Calls of active or inactive are those of the source. Calls follow the shape of the dose curve; as a rule, active = well fitted inhibition curve with a large enough effect; inconclusive = small, poorly fitted or top-dose-only effect; inactive = flat fitted curve, though single readings scatter.
Potency is read from the fitted curve at half-maximal effect.

The assay is described as follows: P-glycoprotein substrates identified in KB-8-5-11 adenocarcinoma cell line, qHTS therapeutic library screen (AID 1346987). Also: nearly all actives have a fitted effect of over 65% in size. To be noted: KB-8-5-11 (P-gp overexpressing) viability, CellTiter-Glo, 72 h; series mostly up to 44.5 µM. The gist of the method:
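Steps: plate 500 KB-8-5-11 cells/well in DMEM + 10% FCS (colchicine removed); pin compounds in dose-response; incubate 72 h, 37 degree C, 5% CO2; add CellTiter-Glo, 5 min; read luminescence.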
A general note: In qHTS, concentration-response curves come from the screen itself.
On to `CC1C=CC2CCCCC2C1CCC1CC(O)CC(=O)O1` (configuration not stated), for which the Potency entry is “inactive”. As to `O=C(CSc1nc2c(c(=O)n1-c1ccccc1)SCC2)Nc1ccc(-c2ccccc2)cn1`, the Potency is 82 nM (active).

In the case of `C/C(=C/CO)CC[C@@H]1[C@@](C)(O)CCC2C(C)(C)CCC[C@]21C` (some centres not stated), the Potency entry is “inactive”.

As to `COc1ccc(-c2cnc(-c3cccc4c3-c3ccccc3C4=O)o2)cc1`, the Potency was 89.3 nM (active). As for `CC1=C(CO)C(=O)O[C@@H]([C@@H](C)[C@H]2CC[C@H]3[C@@H]4C[C@H]5O[C@]56[C@@H](O)C=CC(=O)[C@]6(C)[C@H]4CC[C@]23C)C1`, the Potency is 2520 nM (active). Still for that read-out and setting: in the case of `COc1cc(Br)c(S(=O)(=O)Nc2ccc(C(F)(F)F)c(O[C@@H]3CCN(C)C3)c2)cc1OC` it was “inactive”; in that of `FC(F)(F)c1ccc(Nc2nc(-c3c(C(F)(F)F)nc4ccccn34)cs2)cc1`, 461 nM (active). As for `CC1OC(OCC2OC(OC3CCC4(C)C(CCC5(C)C4CC=C4C6CC(C)(C)CCC6(C(=O)OC6OC(CO)C(O)C(O)C6O)CCC45C)C3(C)CO)C(O)C(O)C2O)C(O)C(O)C1O` (configuration not stated), the outcome is “inactive [at 9.29 µM]”. As to `NC(=O)c1csc(C2OC(CO)C(O)C2O)n1` (configuration not stated), the Potency entry was “inactive”. Still for that read-out and setting: in the case of `COc1c(Nc2ncc(Cl)c(N[C@H]3[C@@H](C(N)=O)[C@@H]4C=C[C@H]3C4)n2)ccc2c1CC[C@@H](N1CCOCC1)CC2` it was 8200 nM (active); in that of `C=C1C(OC(=O)/C(C)=C\C)[C@@]23CCC4[C@@](C)(CCC[C@@]4(C)C(=O)O)C2CC[C@H]1C3OC(C)=O` (some centres not stated), “inactive”; in that of `CCCCc1ccc(C(=O)Nc2cc(-c3ccc(Cl)cc3)nn2-c2ccc(Cl)cc2)cc1`, “inactive”.
